Screens deposited in PubChem BioAssay by National Center for Advancing Translational Sciences (NCATS).
This is a sample that favours compounds with a hit; in the whole collection about 19% have one here.
DT40 TDP1 no CPT – qHTS for Inhibitors of human tyrosyl-DNA phosphodiesterase 1 (TDP1): qHTS in cells in absence of CPT; Potency, µM (doses to about 46.2 µM), inactives show at the top dose activity change, negative = growth inhibition, usual class: inhibitors; DT40 Tdp1-/- hTDP1 cells, no CPT, ATP luminescence, 48 h; actives 15% (n = 420,000); AID 686978, 2013; also: potency is read from the fitted curve at half-maximal effect; nearly all actives have a fitted effect of over 55% in size
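Readout: luminescence from CellTiter-Glo after 30 min in the dark at RT. Cells: DT40 Tdp1-/- with stable hTDP1, 400/well. Exposure: compounds alone, ≥48 hr, 37 °C.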
HT1080 IDH1KD tx – toxicity to HT-1080 IDH1 knockdown cells (counter line); HT-1080 IDH1 knockdown viability, ATP luminescence, 48 h; Potency, µM (highest dose often 46.1 µM), without a hit: at the highest dose activity, negative = toxicity, usual class: cytotoxic; actives 2% (n = 360,000); AID 686971;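 also: potency is read from the fitted curve at half-maximal effect; 0% = DMSO wells and -100% = cell-free medium wells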
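Luminescent ATP read-out (CellTiter-Glo, 10 min at room temperature) after 48 h compound exposure at 37 °C gave viability of IDH1-knockdown HT-1080 cells. Activity was normalised to DMSO and cell-free wells, then fitted as concentration-response curves.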
ELG1 DNA repair – inhibitors of ELG1-dependent DNA repair in HEK293T cells; HEK293T ELG1-luciferase reporter, luminescence, 16 h; DNA damage induced by 5-fluorouridine; Potency, µM (highest dose often 46.1 µM), for inactives: top-dose activity change, negative = inhibition, actives largely listed as inhibitors; actives 2.3% (n = 330,000); also: potency is read from the fitted curve at half-maximal effect; nearly all actives have a fitted effect of over 55% in size
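Quantitative HTS, concentration-response format. 2,000 cells/well co-treated with 5-fluorouridine and compound, 16 hr in 5% CO2 at 37 °C; ONE-Glo luminescence read after 30 min.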
TDP1 cell CPT – DT40-hTDP1 cell growth loss with CPT; chicken DT40 Tdp1-/-;hTDP1 cells + 20 nM CPT, ATP luminescence, 48 h; Potency, µM (series often up to 46.2 µM), inactives show top-dose activity change, negative = growth inhibition, usual class: inhibitors; actives 12% (n = 420,000); also: potency is read from the fitted curve at half-maximal effect; nearly all actives have a fitted effect of over 55% in size
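Cell growth measured by CellTiter-Glo luminescence after a minimum 48 h, 37 C compound exposure with 20 nM CPT in Tdp1-knockout DT40 cells stably expressing hTDP1, seeded 400/well; qHTS titration format.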
IL-1B inflam inh – inhibitors of inflammasome signaling (IL-1 beta secretion); THP-1 LPS/ATP IL-1B secretion, AlphaLISA, 16 h; stronger effect = lower value; activity change, % at 57.5 µM; actives 4.7% (n = 360,000); in the data active = activity change below about -50%; inconclusive = mostly about -30% to -49%
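Secreted IL-1B measured by AlphaLISA bead assay after 16 h compound exposure of THP-1 cells; compounds (final up to 57.5 uM) added 1 h before LPS (250 ng/mL) and ATP (1.25 mM) stimulation; lower signal means less secretion.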
HT1080-NT tox – kills 2HG-producing HT-1080-NT fibrosarcoma cells; HT-1080-NT fibrosarcoma viability, CellTiter-Glo ATP luminescence, 48 h; Potency, µM (doses to about 46.1 µM), for inactives: top-dose activity, negative = less viability, usual class: cytotoxic; actives 1.6% (n = 360,000);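 also: NT is the 2HG producing partner of a matched IDH1 knockdown line; potency is read from the fitted curve at half-maximal effect; 0% = DMSO-treated cells and -100% = media-only wells without cells; nearly all actives have a fitted effect of over 55% in size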
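Viability of the 2HG-overproducing fibrosarcoma line after 48 hours of compound exposure at 37 degrees C was determined by luminescence with CellTiter-Glo, and concentration-effect curves were then fitted and categorized.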
Starred values were filed as active, the others as inactive; ? = inconclusive; · = no result shown; ! = not confirmed by another sample. Unless noted, calls follow the shape of the dose curve; as a rule, active = well fitted curve in the direction sought with a large enough effect; inconclusive = small, poorly fitted or top-dose-only effect, or another doubt; inactive = no such curve, though single readings can be large; an effect the other way counts as inactive or inconclusive. Unless noted, % is scaled to controls: 0 for no effect and ±100 for the full control effect.

SMILES | DT40 TDP1 no CPT | HT1080 IDH1KD tx | ELG1 DNA repair | TDP1 cell CPT | IL-1B inflam inh | HT1080-NT tox
CCc1cccc(NC(=O)CN2CCCN(Cc3cccc(C)c3)S2(=O)=O)c1 | 29µM* | · | · | ? | · | ·
CC(=O)N1CCc2c(sc3c2c(=O)n(-c2ccccc2C)c(=O)n3CC(=O)Nc2ccccc2)C1 | 19% | · | · | 27% | · | ·
COc1cc(CN2CCCC(CO)(Cc3ccccc3C)C2)cc2c1OCO2 (stereo not given) | ? | ? | ? | 15µM* | -63* | -29%
CCOc1ccccc1CNC(=O)Cn1c(-c2ccccc2)cc(C(C)=O)c1C | ? | · | · | 13µM* | · | ·
Cc1cc(C(=O)Cn2ncc(Cl)c(Cl)c2=O)c(C)n1CC(F)(F)F | 3.7µM* | 5.8µM* | ? | 4.6µM* | -99* | 8.2µM*
CC(=O)c1ccc(S(=O)(=O)NCc2ccc(C(=O)NCC(c3ccccc3)N(C)C)cc2)cc1 (stereo not given) | -12% | 5% | ? | 1% | 7 | -4%
COc1cccc(NC(=O)c2ccc3[nH]c(C)cc(=O)c3c2)c1 | ? | · | · | -16% | · | ·
O=c1oc(Cc2ccccc2)nc2ccccc12 | -24% | -11% | ? | -10% | -7 | 5%
CCc1ccccc1NC(=O)N1CCC(CN2CCc3ccccc3C2)CC1 | ? | · | · | 2% | · | ·
CC(C)Oc1ccc(CC(=O)NNC(=S)Nc2ccccc2)cc1 | ? | -2% | ? | ? | 16 | -1%
COc1ccc(C)cc1S(=O)(=O)Nc1cccc(-c2cn3cccnc3n2)c1 | ? | -5% | 0% | 6% | -20 | -10%
CCOc1ccc(NC(=O)CC2C(=O)N(c3ccc(C)cc3)C(=O)N2C2CCCCC2)cc1 (stereo not given) | ? | · | · | 18µM* | · | ·
Cc1cc(C)c(S(=O)(=O)N2CCN(CCN3C(=O)c4cccc5cccc(c45)C3=O)CC2)cc1[N+](=O)[O-] | · | · | 3.7µM* | · | · | ·
COc1cccc(C(C(=O)NCc2ccccc2)N(C(=O)c2csnn2)C2CC2)c1 (stereo not given) | ? | 19% | -4% | ? | 4 | 13%
CCc1ccc(S(=O)(=O)c2nnn3c2nc(NC(C)C)c2sccc23)cc1 | ? | · | · | 21µM* | · | ·
N#Cc1ccc(Oc2ccc(S(=O)(=O)N3CCOCC3)cn2)cc1 | -13% | 1% | 19% | -20% | 1 | 5%
CCOC(=O)N=Nc1c2ccccc2c2nc3no[nH]c3nc12 | 1.3µM* | 1µM* | 1.5µM* | 0.41µM* | -103* | 1.2µM*
COCCN(C(=O)C1=COCCO1)c1c(N)n(CC(C)C)c(=O)[nH]c1=O | 24% | 17% | 9% | 0% | -2 | 16%
Clc1ccc(OCc2nn3c(C4CCCCC4)nnc3s2)cc1 | 21µM* | ? | 4% | 21µM* | -9 | ?
OC[C@@H]1CN(Cc2ccccc2)C[C@H](n2cnc3c(NCc4ccco4)ncnc32)O1 | -6% | 10% | · | -18% | 0 | -1%
COc1cccc2ccc(CC(O)(c3ccccc3)c3ccccc3)nc12 | 26µM* | -10% | · | ? | 30 | -1%
Cc1cccc(-c2nnc(NC(=O)c3ccco3)s2)c1 | 0% | 1% | ? | -10% | 10 | 6%
CC(NC(=O)[C@H](C)N1C(=O)N2CCc3c([nH]c4ccccc34)[C@@]2(C)C1=O)c1ccccc1 (stereo not given in full) | ? | -2% | ? | 16µM* | 15 | 0%
CCOC(=O)C1(CC2CC2)CCN(Cc2ccc(OC)cc2F)CC1 | ? | -19% | -3% | -27% | -54* | -3%
CCN(Cc1ccccc1)S(=O)(=O)c1ccc(-c2coc(C)n2)cc1 | 23µM* | · | · | 13µM* | · | ·
SMILES | DT40 TDP1 no CPT | HT1080 IDH1KD tx | ELG1 DNA repair | TDP1 cell CPT | IL-1B inflam inh | HT1080-NT tox
CC(NC(=O)c1ccc(C(C)(C)C)cc1)C(c1cccs1)N1CCOCC1 (stereo not given) | ? | 1% | 1% | ? | -2 | 6%
CCOc1ccccc1NC(=O)Cn1cc(C(=O)c2ccc(Cl)cc2)c(=O)c2ccc(C)nc21 | 15µM* | · | · | ? | · | ·
CC(C)(C)C1CCc2nc(NC(=O)COc3ccc(F)cc3)sc2C1 (stereo not given) | 21µM* | · | · | ? | · | ·
Cc1ccc(-c2nc(Nc3ccc(N4CCOCC4)cc3)c3ccccc3n2)cc1 | 23µM* | 21µM* | 23µM* | ? | · | 18µM*
O=C(CN1C(=O)COc2ccccc21)NCCCN1CCOCC1 | -16% | 9% | 15% | 2% | 15 | 0%
CCOc1ccc(Cl)cc1-c1cc(C(=O)NCC2CCCCC2)[nH]n1 | 6.5µM* | -18% | · | 4.1µM* | ? | 0%
COc1cccc(-c2nn(-c3ccccc3)cc2/C=C\C(=O)c2cccs2)c1 | -28% | 7% | ? | -27% | -18 | 15%
CCOc1cc(N2CCOCC2)c(OCC)cc1NC(=O)c1ccccc1C | ? | 12% | -22% | -25% | -12 | 13%
O=C(Nc1cccc(OC(F)(F)F)c1)c1ccc(-c2cccnc2)c2ccoc12 | ? | 20% | · | ? | -5 | -20%
COc1ccccc1C(=O)Nc1c(C(=O)N(CCN(C)C)Cc2ccco2)oc2ccccc12 | 12µM* | ? | -6% | 9.2µM* | ? | -3%
Cc1cccc(NC(=O)Nc2cc(C)cc(C)n2)c1 | -33% | 19% | ? | 12% | 11 | 8%
C(=C\c1ccccc1)/CN1CCN(C(c2ccccc2)c2ccccc2)CC1 | ? | -13% | -27% | ? | 16 | -15%
CNC(=O)c1ccsc1NC(=O)c1coc2ccccc2c1=O | 18µM* | 8% | -2% | ? | 2 | 26%
Cn1cc(C(=O)NCCc2ccc(Cl)cc2)c(=O)c2cc(S(=O)(=O)N3CCOCC3)ccc21 | 0% | · | · | -14% | · | ·
CCOC(=O)C1(Cc2ccccc2)CCN(Cc2cc(OC)c3c(c2)OCO3)CC1 | ? | -18% | ? | ? | -83* | -16%
O=C(O)CSc1ncnc2c1sc1nc(-c3ccccc3)c3c(c12)CCC3 | ? | 0% | 8% | -24% | -13 | 1%
CN1CCN(C(=O)c2ccc(Oc3ccc([N+](=O)[O-])cc3)cc2)CC1 | ? | 6% | ? | -13% | -10 | 2%
